Assay outcomes (PubChem BioAssay)
HCMV inh – human cytomegalovirus inhibition. HFF cells, HCMV-luciferase reporter, 72 h; hits give low values. activity change, negative = inhibition, % at 57.5 µM. 410,000 tested, 4.5% active. AID 1259415; in the data active = activity change below about -60%; inconclusive = no clear call, values can overlap the other calls; inactive = above about -39%
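Cell-based, HFFs, 1000 cells/well, 16 h 37C; cpds in DMSO + HCMV-luc, MOI 1 PFU/cell; 72 h 37C; OneGlo luminescence after 5 min RT; norm. to buffer vs Salinomycin 10uM.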
LASV entry inh – inhibitors of Lassa virus binding or cell entry; Lassa virus pseudotype entry inhibition, cell reporter; Potency, µM (doses to about 37.9 µM), without a hit: top-dose activity change, negative = inhibition, hits mostly inhibitors; 300,000 tested, 1.2% active; calls by dose curve; tested in HEK293 cells; note: potency is the fitted concentration of half-maximal effect; nearly all actives have a fitted effect of over 50% in size
Marburg entry inh – Marburg virus entry inhibition; Marburg virus pseudotyped entry inhibition, cell reporter; Potency, µM (doses to about 37.8 µM), for inactives: top-dose activity change, negative = inhibition, hits mostly inhibitors; 300,000 tested, 1.8% active; calls by dose curve; tested in HEK293 cells; note: potency is the fitted concentration of half-maximal effect
FMDV antiviral – foot and mouth disease virus antiviral activity; FMDV antiviral cell-based qHTS; Potency, µM (highest dose often 57.9 µM), for the others: at the top dose activity change, negative = inhibition, most hits filed as inhibitors; 410,000 tested, 1.2% active; AID 1159524; calls by dose curve; tested in HEK293T cells; note: read-out not given here; potency is the fitted concentration of half-maximal effect; nearly all actives have a fitted effect of over 45% in size
HCV inhibitor – inhibitors of hepatitis C virus infection; Huh7.5.1 HCVcc-Cre infection, luciferase reporter, 44 h; 340,000 tested, 3.4% active; Potency, µM (doses to about 41.8 µM), without a hit: top-dose activity change, negative = inhibition, hits mostly inhibitors; note: potency is the fitted concentration of half-maximal effect
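A cell-based infection assay in which seeded cells (1,000 per well) receive test compound after 4 h, are inoculated with HCVcc-Cre at approximately 0.5 moi, and are incubated 44 h before luminescence detection.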
FBPA Giardia inh – Giardia lamblia aldolase inhibition | A8B2U2 | purified Giardia FBPA | Potency, µM (doses to about 59.6 µM), for the others: at the top dose activity, negative = inhibition, hits mostly inhibitors | 290,000 tested, 0.71% active; note: potency is the fitted concentration of half-maximal effect; nearly all actives have a fitted effect of over 55% in size
Target sequence (A8B2U2 whole entry, looked up): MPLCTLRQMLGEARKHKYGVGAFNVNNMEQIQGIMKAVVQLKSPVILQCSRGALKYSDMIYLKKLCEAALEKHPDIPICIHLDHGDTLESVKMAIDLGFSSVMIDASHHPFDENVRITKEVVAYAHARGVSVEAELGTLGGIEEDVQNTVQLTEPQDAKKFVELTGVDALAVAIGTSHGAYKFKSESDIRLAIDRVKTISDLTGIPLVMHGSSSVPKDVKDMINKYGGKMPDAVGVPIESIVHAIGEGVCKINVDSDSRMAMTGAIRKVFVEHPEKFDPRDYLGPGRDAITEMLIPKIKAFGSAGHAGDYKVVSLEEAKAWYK
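40 nM FBPA preincubated 10 min at RT with compound (up to 57.5 uM final), then substrate plus GAPDH/TPI/NAD/arsenate coupling and diaphorase/resazurin added. Fluorescence read after 20 min at RT, 525/598 nm.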
* marks the source's active call; other numbers are inactive results; ? = inconclusive; . = no result given; [ ] = dose if it differs, or a comment. Only some compounds are listed: those with a hit (about 8.3% of all), similar ones and a draw of the others. Unless noted, calls come from the whole dose curve; as a rule, active = well fitted curve in the direction sought with a large enough effect; inconclusive = small, poorly fitted or top-dose-only effect, or another doubt; inactive = no such curve, though single readings can be large; an effect the other way counts as inactive or inconclusive. % is set by controls: 0 for no effect and ±100 for the full control effect.

SMILES | HCMV inh | LASV entry inh | Marburg entry inh | FMDV antiviral | HCV inhibitor | FBPA Giardia inh
CCC(C)NC(=O)c1nc2c(nnn2Cc2ccccc2Cl)c(=O)[nH]1 (centres undefined) | ? | 1.9% | -0.1%[46.1 µM] | 11.9% | -16.3% | 1.6%
CCOC(=O)CNC(=S)N(CCCN1CCCCCC1)Cc1cccs1 | -88.5* | 7.7%[46.1 µM] | ? | -5.4% | 4.2% | -2.8%
COc1ccc(OC)c(NC(=O)CSC2=Nc3ccccc3C3=NC(CC(=O)NCc4ccc5c(c4)OCO5)C(=O)N23)c1 (centres undefined) | -6.1 | -20.1%[46.1 µM] | . | -14.4% | . | .
CC(=O)c1c(C)[nH]c(C(=O)N2CCc3ccccc32)c1C | 221.1 | -4.4% | -0.3% | 0.0% | 0.1% | -6.7%
O=C(c1cccc(S(=O)(=O)N2CCN(c3ccccc3)CC2)c1)N1CCCC(C(F)(F)F)C1 (centres undefined) | -91.4* | ? | ? | ? | ? | .
Cc1ccc(Cn2c(CN3CCC(C(=O)NCCc4ccccc4)CC3)cc3ccccc32)cc1 | -28.6 | ? | . | -19.7% | . | .
COc1ccc(C(=O)C(CN2CCOCC2)c2ccccc2)cc1 (centres undefined) | -99.5* | 13µM* | ? | 11.2µM* | ? | -9.2%
Cn1c(=O)[nH]c(=O)c2c1nc([N+](=O)[O-])n2Cc1ccccc1 | -97.2* | ? | ? | 7.94µM* | -83.5% | 14.1µM*
COc1ccc(/C=C/C(=O)c2cc(F)ccc2OC(=O)c2ccc(OC)c(OC)c2)cc1OC | -3.3 | ? | ? | ? | -19.3% | -4.3%
O=C(NCc1cccc(Cl)c1)c1cccc(OC2CCN(C(=O)C3CC3)CC2)c1 | -70.2* | ? | ? | 15.8µM* | ? | .
C=C(C)[C@]12C[C@@H](C)[C@@]34OC(Cc5ccccc5)(O[C@@H]1[C@@H]3C=C(COC(=O)Cc1cc(OC)c(O)cc1I)C[C@]1(O)C(=O)C(C)=C[C@@H]41)O2 | . | . | . | . | . | -12.6%
Cc1ccc([N+](=O)[O-])cc1Nc1nc(N2CCOCC2)nc(N2CCOCC2)n1 | -69.6* | 20.6%[46.1 µM] | ? | -21.3% | -5.9% | -0.1%
O=C1CCC[C@H]2[C@@H](Cc3ccccc3)[C@@H](NS(=O)(=O)c3ccc(Br)cc3)CC[C@]23CCCN13 | -16.7 | . | . | . | . | .
Nc1[nH]c(C(=O)c2ccccc2)c(-c2ccccc2C(F)(F)F)c1C(=O)NCCc1c[nH]c2ccccc12 | -60.5* | . | . | 4.2% | . | .
COc1ccc(Cl)cc1NC(=O)c1ccc2c(c1)CCCN2S(C)(=O)=O | ? | 2.6%[46.1 µM] | 19.5%[46.1 µM] | -22.4% | . | .
COCC(=O)Nc1cc(C(=O)N2CC3CCCC2C3)c2c(c1)nc(-c1ccncc1)n2C (centres undefined) | . | . | . | -5.0% | . | .
COc1ccc(Cl)cc1NC(=O)CSc1nc(=O)n(CCN(C)C)c2c1CCCC2 | -7.7 | ? | ? | 7.5% | 11.2µM* | .
NS(=O)(=O)c1ccc(N=Nc2c(O)[nH]c3ccc(C(=O)NCCCn4ccnc4)cc23)cc1 | . | 3.15µM* | . | . | . | .
CCOC(=O)c1cnc(SCC(=O)Nc2cc(OC)ccc2OC)nc1N | 6.7 | 8.0% | ? | 14.1µM* | 6.31µM* | 9.1%
C[C@H](NC(=O)Cc1cc(F)cc(F)c1)C(=O)N[C@@H](C(=O)OC(C)(C)C)c1ccccc1 | . | . | . | . | . | 0.0%
C/C=C/c1ccc(OCC(=O)Nc2ccncc2)c(OC)c1 | -82.6* | . | . | -7.2% | ? | 0.5%
O=C(OCc1cn([C@H]2C[C@H](c3ccccc3)N(C(=O)C3CCCCC3)C[C@H]2O)nn1)c1ccccc1 | . | 0.0%[46.1 µM] | . | . | . | .
O=[N+]([O-])c1ccc(Cl)c(/C=N/Nc2nc(N3CCOCC3)nc(N3CCOCC3)n2)c1 | 19.0 | -12.7% | 0.0517µM* | 8.2% | ? | 4.1%
N#Cc1ccccc1OCC(O)CNCCNC(=O)Nc1ccccc1 (centres undefined) | . | . | . | -1.4% | . | .
O=C(NCCC1=CCCCC1)C1CCC(CNc2nc(=S)[nH]c3ccccc23)CC1 (centres undefined) | -62.4* | . | -6.5%[46.1 µM] | -17.2% | ? | 0.0%
SMILES | HCMV inh | LASV entry inh | Marburg entry inh | FMDV antiviral | HCV inhibitor | FBPA Giardia inh
Cc1ccc(NC(=O)CNC(=O)c2ccc3c(c2)OCO3)nc1 | 20.2 | 11.2%[46.1 µM] | 1.2%[46.1 µM] | 6.2% | -7.1% | 9.6%
Cc1ccc(C)c(N2CCN(C(=O)c3cc4c(C)nc5ccccc5c4o3)CC2)c1 | ? | . | . | ? | ? | -2.8%
COC(=O)[C@@H]1[C@@H]2C[C@H]3c4[nH]c5cc(OC)ccc5c4CCN3C[C@@H]2C[C@H](OC(=O)c2cc(OC)c(OC)c(OC)c2)[C@H]1OC | . | . | . | . | . | -27.0%[21.7 µM]
CC(=O)C(C(=O)Nc1c(C)cccc1C)N(Cc1ccco1)C(=O)C(=O)c1ccccc1 (centres undefined) | -12.2 | . | . | . | . | .
Cc1nn(C)c(C)c1NC(=O)CCCSc1nc(-c2ccco2)cc(C(F)(F)F)n1 | ? | -15.5% | ? | ? | 2.24µM* | 1.2%
Nc1ccc2ncccc2c1 | -21.1 | -2.9% | 16.3% | 14.7% | 5.9% | 2.23µM*
O=C(c1ccncc1)N1CC(=O)N2[C@H](CO)[C@H](c3ccc(Br)cc3)[C@@H]2C1 | -12.8 | . | . | . | . | .
CC1(C(=O)NC2CCCCC2)CCC(=O)N1Cc1cccnc1 (centres undefined) | -81.9* | . | . | 6.8% | 8.9% | 1.1%
COc1ccc(/C=C2\SC(=O)N(CCNC(=O)Cc3coc4cc(C)ccc34)C2=O)cc1OC | -99.3* | -1.8% | ? | 39.8µM* | 12.6µM* | -6.1%
CSc1ccc(/C=C/c2nc3ccccc3n2S(=O)(=O)c2cccc(Cl)c2)cc1 | -65.4* | ? | -18.4%[46.1 µM] | -85.8% | . | .
COc1ccc(CCC(=O)N2CCN(c3cccc(C)c3C)CC2)cc1 | -79.6* | . | 20.4%[46.1 µM] | -6.0% | -25.7% | 2.7%
O=C(Nc1ccc(OCC(F)(F)C(F)F)cc1)c1ccncc1 | -63.3* | ? | -27.8%[46.1 µM] | ? | ? | 1.0%
COCCCNC(=O)c1ccc(-c2nc(CS(=O)(=O)c3ccc(C)cc3)c(C)o2)cc1 | 7.9 | -15.9%[46.1 µM] | . | -0.1% | . | .
COc1ccccc1OCC(=O)Nc1ccncc1 | 26.2 | . | . | 11.5% | -13.9% | 1.4%
CCOC(=O)[C@]12Cc3c(cc(OC)c(OC)c3OC)[C@H]1N(CCC(=O)OC)C(=O)c1ccccc12 | -108.4* | . | . | ? | . | .
CN(CC(=O)Nc1ccc(F)cc1)C(=O)c1ccncc1 | -72.5* | 14.0%[46.1 µM] | -1.4%[46.1 µM] | 11.5% | 9.3% | .
CCc1ccc(C(=O)c2cn(CC(=O)Nc3cc(OC)ccc3OC)c3nc(C)ccc3c2=O)cc1 | -8.4 | 13.3%[46.1 µM] | . | -14.7% | . | .
c1ccc2sc(NN=C3CCCCCC3)nc2c1 | 4.0 | ? | ? | ? | ? | -7.4%
CC(C)CC#Cc1ccc2c(c1)O[C@H](CN(C)C(=O)Nc1ccccc1)[C@@H](C)CN([C@H](C)CO)S2(=O)=O | 3.9 | . | . | 97.4% | . | .
